Molecules are shown by their SMILES. Among all 1,200 compounds or so, about 15 (1%) were called active. Inconclusive results (about 7%) are left out. Many of the other results were omitted from the sample, so actives are more common in it than they were. Values without a mark were called inactive. Calls come from the whole dose curve; as a rule, active = well fitted activation curve with a large enough effect; inconclusive = small, poorly fitted or top-dose-only effect; inactive = flat fitted curve, though single readings scatter.
Potency is the fitted concentration of half-maximal effect.

Beta-2 adrenergic receptor (Homo sapiens), sequence (P07550 whole entry, looked up): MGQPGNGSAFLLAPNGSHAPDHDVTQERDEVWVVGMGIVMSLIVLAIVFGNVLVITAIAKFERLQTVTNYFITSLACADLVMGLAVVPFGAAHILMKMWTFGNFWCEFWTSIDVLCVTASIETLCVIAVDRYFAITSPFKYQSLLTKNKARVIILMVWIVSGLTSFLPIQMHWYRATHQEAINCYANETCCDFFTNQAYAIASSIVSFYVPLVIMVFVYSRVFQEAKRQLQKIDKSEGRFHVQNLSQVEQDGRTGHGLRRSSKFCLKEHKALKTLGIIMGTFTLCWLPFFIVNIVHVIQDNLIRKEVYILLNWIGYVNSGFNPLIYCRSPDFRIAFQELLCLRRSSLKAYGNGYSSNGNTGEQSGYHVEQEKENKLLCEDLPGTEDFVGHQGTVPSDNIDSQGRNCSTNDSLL

This assay has as its target Beta-2 adrenergic receptor (Homo sapiens) (UniProt P07550). Put plainly: qHTS assay of beta-arrestin-biased ligands of beta2-adrenergic receptor: Hit Validation.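 For activation: plate controls were DMSO for no effect and maximal isoproterenol or metaproterenol response for full effect.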 To be noted: cell-based beta-arrestin recruitment to beta2AR; Potency: activation; series mostly up to 46.1 µM; activation: at the top concentration. The source says: The concept of biased agonism is an emerging concept of molecular pharmacology which proposes that seven transmembrane receptors (7TMRs) or G protein-coupled receptors (GPCRs), exist in multiple signaling conformations and complexes and that ligands (either agonists or antagonists) can induce signaling biased responses for distinct signal transduction cascades.
Furthermore, accumulating evidence over the last decade has drawn attention to a novel function of beta-arrestins as signal transducers that scaffold various signaling molecules upon activation of 7TMRs. […] This beta-arrestin-biased signaling presumably leads to distinct physiological outcomes from those by G protein activation.
Additionally, the active receptor conformations which […] on this beta-arrestin signaling are likely different from those activating G protein signaling
The goal of this screening project will be to discover and optimize novel beta-arrestin-biased ligands for beta2-AR signaling. A luminescent cell-based assay for beta2-AR-mediated agonism, known as the Tango assay, has been validated in which ligand binding of a recombinant beta2-AR and subsequent recruitment of a recombinant beta-arrestin lead to the release of the transcriptional activator tTA, which upregulates transcription of a tTA-responsive luciferase gene.
NIH Molecular Libraries Probe Production Network [MLPCN]
NIH Chemical Genomics Center [NCGC]
PI: Bryan Roth (UNC) and Bob Lefkowitz (Duke)
NCGC Assay Protocol Summary:
Tango cells were dispensed into white, solid, tissue-culture-treated 1536-well plates at 1500 cells/well in DMEM, containing 1% fetal bovine serum (FBS). Then, 23 nL of compounds or DMSO were delivered to each well using a pin tool. Plates were incubated at 37 degrees C, 5% CO2 for 18 hr. Then 2.5 uL luminescent substrate mix (in-house prepared: 150 mM Tris-Cl, pH 7.6, 3 mM MgCl2, 1% Triton X-100, 5 mM DTT, 0.5 mM CoA, 0.15 mM ATP, 0.44 mM D-luciferin, final concentrations) was added to each well. Plates were then incubated for 15 minutes at room temperature, and subsequently measured on a ViewLux plate reader for luminescent signal using a clear filter with a 10 second exposure and 2x binning. The %Activity was determined from the corrected luminescence values.
Concentration-response curves were fitted to the signals arising from the resulting luminescence. The concentration-effect curves were then classified based on curve quality (r2), response magnitude and degree of measured activity, and compounds were subsequently categorized based on their curve class.
Keywords: biased agonism, beta2-AR, beta-arrestin, GPCR, 7TMR, Tango, luminescence, MLSMR, MLPCN, NIH Roadmap, qHTS, NCGC
On the technique in general: qHTS replaces the single test concentration by a dilution series.
As for `COc1ccccc1-n1c2nc3ccccc3nc2c2c(=O)n(-c3cc(C)cc(C)c3)cnc21`, the “activation” value is -3.64%. On the same count and under the same terms, for `C/C(=N\NC(=S)NCc1ccccc1)c1ccc2ccccc2c1OC(F)F` the value was -2.23%. As to `CC(=O)N(c1ccccc1)C(C)c1nc(C#N)c(C#N)nc1C` (configuration not stated), the “activation” value was -1.35%. For the molecule `CCOC(=O)n1c(=O)oc2cc(S(=O)(=O)N3CCCCC3)ccc21`, the “activation” value is -4.09%. In the case of `O=C(COC(=O)c1cc(=O)c2ccccc2o1)Nc1ccc2ccccc2c1`, the “activation” value is -3.15%. On to `Cc1ccccc1NS(=O)(=O)c1ccc2oc(=O)ccc2c1`, for which the “activation” value is -3.24%.

On to `CCCCC(=O)/C=C/n1c(=S)oc2ccccc21`, for which the “activation” value is -2.45%. Take `Oc1c(CNc2ccccc2)cc(COCc2ccccc2)c2cccnc12`: the “activation” value was -5.03%. Take `COc1cc(-c2nc(-c3ccccc3)c(-c3cc([N+](=O)[O-])ccc3C)[nH]2)cc(OC)c1OC`: the “activation” value was -0.686%.

Regarding `CCn1nnnc1SCC(=O)Nc1nc2ccc(OC)cc2s1`, the “activation” value is -0.634%. For `C/C(=N\NC(=S)NCCc1ccccc1)c1ccc(Cl)cc1Cl`, the “activation” value is -2.3%. In the case of `CC(NC(=O)NNC(N)=S)(C(F)(F)F)C(F)(F)F`, the “activation” value is -2.46%. As for `O=C(Oc1c(Cl)cc(Cl)c2cccnc12)c1cccs1`, the “activation” value is -2.15%. As for `CC(C)C(=O)COc1c2occc2cc2ccc(=O)oc12`, the “activation” value is -4.07%. As to `CCC(NC(C)C)C(O)c1ccc(O)c(O)c1` (configuration not stated), the Potency is 2060 nM (active). As for `Cc1nc(C)c(CC(=O)N/N=C/c2ccc(O)cc2)c(=O)[nH]1`, the “activation” value was -2.66%. As to `CCN(CC)CCCNC(=O)CCC(=O)NNc1nc2ccccc2c2nc(C)nn12`, the “activation” value was -1.51%. For the molecule `O=C(N/N=C/c1ccc(-c2ccccc2[N+](=O)[O-])o1)[C@H]1C[C@@H]1c1ccccc1`, the “activation” value was 4.62%.

Turning to `CNC(=S)N/N=C(\C)c1ccccc1`, the “activation” value was -1.21%. Turning to `C=C(C)c1cccc(C(C)(C)NC(=O)NC(c2ccccc2)c2ccc(OC)cc2)c1` (configuration not stated), the “activation” value is 8.73%. Take `S=c1nc2ccccc2c2nc(-c3ccccc3)[nH]n12`: the “activation” value is -2.79%.

Regarding `CCOC(=O)c1cccc(NC(=O)c2cncc(Br)c2)c1`, the “activation” value was -2%. In the case of `COc1ccc(OC)c(CNC(=O)CCCc2cn(C)c3ccccc23)c1`, the “activation” value was -4.25%. Regarding `C=CCNC(=S)N/N=C/c1ccc(-c2cc(Cl)ccc2Cl)o1`, the “activation” value is -2.16%. As to `COc1ccc(N(CC(=O)N2CCCC2)S(C)(=O)=O)cc1`, the “activation” value is -3.72%. As for `CC(=O)O[C@H]1C2OC(=O)C(C)=C2[C@@H]2OC(=O)[C@]3(CCC4OC41C)OC23` (some centres not stated), the “activation” value is -1.78%.

Regarding `COc1ccc(N(C(=O)CCl)C(C)(C(=O)Nc2c(C)cccc2C)c2ccccn2)cc1` (configuration not stated), the “activation” value was 0.0836%. In the case of `COc1cc(CN2CCCCC2C(=O)Nc2ccc(Oc3ccccc3)nc2)ccc1O` (configuration not stated), the “activation” value is 6.3%. On to `CCCCc1nnc(NC(=O)c2ccccc2OCc2c(C)noc2C)s1`, for which the “activation” value was -1.03%. Consider `CCCNC(=O)CN(c1ccccc1)S(=O)(=O)c1ccc(OC)c(OC)c1`, for which the “activation” value was -3.31%.

As for `CCC(NC(C)C)C(O)c1ccc(O)c2[nH]c(=O)ccc12` (configuration not stated), the Potency is 16.4 nM (active). As for `CCOC(=O)N1CCN(Cc2c(F)cccc2F)CC1`, the “activation” value was -2.4%. `CCC(=O)Nc1cccc(-c2nnc(SCC(=O)c3ccccc3)n2C)c1`: the “activation” value was -3.27%.

For `CCOc1ccc(/C=N/NC(=S)NC2CC3CCC2C3)cc1` (configuration not stated), the “activation” value was -0.951%. Turning to `Cc1cccc(NC(=S)NC2CCCC2)n1`, the “activation” value was -2.16%. For the molecule `O=C(NCCOc1cccnc1)C1CCC(=O)N(Cc2ccccc2F)C1` (configuration not stated), the “activation” value is -3.24%.

With `Cc1cccnc1NC(=S)Nc1ccc(Br)cc1Cl`, the “activation” value is -1.9%.

Regarding `O=c1[nH]c(CSc2ccccn2)nc2c1cnn2-c1ccccc1`, the “activation” value was -0.631%. On to `COc1ccc(NC(=S)NC(=O)c2ccc(Br)o2)cc1`, for which the “activation” value was -3.83%. Turning to `O=C(CSc1cccc[n+]1[O-])c1cc2ccccc2o1`, the “activation” value was -1.76%. Regarding `O=c1[nH]c2c(cnn2-c2ccc(Cl)cc2)c(=O)n1-c1cccc(Cl)c1`, the “activation” value was -4.33%. In the case of `COc1ccc(NC(=S)Nc2ccccn2)c(OC)c1`, the “activation” value was -1.86%. On the same count and under the same terms, the value for `CC(=O)Oc1ccc2cc(-c3ccccc3)c(=O)oc2c1` was -2.83%. For the molecule `O=C(NC(=S)N1CCCCCC1)c1ccccc1Cl`, the “activation” value was -2.85%. Regarding `Cc1oc(-c2ccccc2Cl)nc1CN1CCCCC1c1cccnc1` (configuration not stated), the “activation” value is -3.35%. Same read-out and setting: for `COc1ccccc1CN1C[C@@H]2C[C@@H](c3ccc4nsnc4c3)N3CCC[C@@]23C1=O` the value was -1.58%; for `C/C(CS(=O)(=O)c1ccc(Cl)c(Cl)c1)=N/NC(N)=S`, -1.93%. Take `CCOc1ccccc1N=Nc1c(C)[nH]n(C(N)=S)c1=O`: the “activation” value is -1.78%. For `COc1ccc(NC(=O)c2cc3c(-c4ccc(OC)c(OC)c4)nn(C)c3s2)cc1OC`, the “activation” value was -0.0302%. In the case of `O=C(CNc1cccc(Cl)c1)c1ccc(Br)cc1`, the “activation” value is -2.41%.

For the molecule `Cc1ccccc1OCC(=O)N/N=C/c1sc(=O)n(Cc2cccc(C(=O)O)c2)c1Cl`, the “activation” value is -1.41%. In the case of `Clc1ccc(OCc2nc(-c3ccccn3)n[nH]2)cc1`, the “activation” value is -1.51%. Consider `COc1ccc(/C=N/OC/C(O)=C(\C#N)c2nc3ccccc3[nH]2)cc1OC`, for which the “activation” value is -2.21%. As to `FC(F)(F)c1nc2ccccc2nc1N/N=C\c1ccccc1`, the “activation” value was -2.93%.

As to `COc1ccc2c(c1)c(=O)c(C(=O)c1ccccc1)cn2Cc1ccc(C)cc1`, the “activation” value is -0.974%.

For the molecule `CC(=O)c1ccc(N2CCN(C(=O)C3CCCN(S(=O)(=O)c4c(C)[nH]c(=O)[nH]c4=O)C3)CC2)cc1` (configuration not stated), the “activation” value was -4.9%. Regarding `Cc1cc(C)n(-c2nc(NC(C)C)nc(NC(C)C)n2)n1`, the “activation” value is -3.01%.
